From PubChem BioAssay
Shiga toxin inh – inhibitors of Shiga toxin in Vero cells; Vero cells, Shiga toxin protein synthesis inhibition reporter; inhibition, % at 38.7 µM; 9.2% of 290,000 active; AID 2315; in the data active = inhibition mostly above about 28%, no sharp cut-off; inactive = mostly below about 43%; also: 0% is about no effect
Pf growth 48h – P. falciparum growth inhibition at 48 hours (one generation). P. falciparum luciferase growth in erythrocytes, 48 h. Potency, µM (highest dose often 28.7 µM), for the others: at the highest dose activity change, negative = inhibition, most hits filed as inhibitors. 5.9% of 310,000 active. AID 504832; also: potency is read from the fitted curve at half-maximal effect; % is scaled to controls: 0 for no effect and ±100 for the full control effect
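Growth was read as firefly luciferase luminescence after a 48 h, 37 C, 5% CO2 exposure of compounds to reporter-bearing P. falciparum cultures (0.1% parasitemia, 2% hematocrit final) in Albumax-supplemented RPMI 1640.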
Sm TGR block – inhibitors of Schistosoma mansoni thioredoxin glutathione reductase; Q962Y6; purified TGR, DTNB reduction, TNB absorbance 405 nm; Potency, µM (top dose mostly 114 µM), for inactives: at the top dose activity change, negative = inhibition, most hits filed as inhibitors; 3% of 360,000 active; AID 485364; also: potency is read from the fitted curve at half-maximal effect; % is scaled to controls: 0 for no effect and ±100 for the full control effect; nearly all actives have a fitted effect of over 60% in size
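Kinetic colorimetric format: TGR-catalysed, NADPH-driven DTNB reduction monitored via TNB absorbance. Enzyme dispensed at 20 nM; compound exposure 15 min at room temperature before reaction start.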
NS1 inh – inhibitors of influenza NS1 protein function; AID 2326; 0.4% of 270,000 active; Potency, µM (highest dose often 46.1 µM), for inactives: top-dose activity, positive = more growth; calls by dose curve; also: potency is read from the fitted curve at half-maximal effect; actives are rising curves; nearly all actives have a fitted effect of over 50% in size
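Recovery from NS1-induced slow growth read by OD600 in budding yeast switched to galactose assay medium (pH 6.0, -URA) at 1:100 dilution. Compound 23 nl per well; the matching strain lacking NS1 serves as control.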
Cycloheximide cs – affects cycloheximide protein synthesis inhibition readout, counter-screen. cell reporter, cycloheximide protein synthesis inhibition counterscreen. max response, %. 12% of 300,000 active. AID 2314; in the data active = max response mostly above about 13%, no sharp cut-off; inactive = mostly below about 14%; also: read at 38.3 µM for the half of the compounds with a filed dose; 0% is about no effect
Pf growth 96h – inhibits malaria parasite growth, 96 h | 6.9% of 320,000 active | P. falciparum luciferase reporter growth, 96 h | Potency, µM (series often up to 28.7 µM), without a hit: top-dose activity change, negative = inhibition, actives largely listed as inhibitors | AID 504834; also: potency is read from the fitted curve at half-maximal effect; % is scaled to controls: 0 for no effect and ±100 for the full control effect
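Readout is luminescence from an integrated firefly luciferase in P. falciparum. Red cells, 2% hematocrit and 0.05% parasitemia final, were cultured with compound through two parasite generations (96 hours) at 37 C, 5% CO2.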
Numbers without * were called inactive; ? = inconclusive; . = no result given; + = active, no number; [ ] = remark or other dose. Shown are actives, neighbours in structure and some others; about 21% of the full set was active somewhere. Unless noted, calls follow the shape of the dose curve; as a rule, active = well fitted curve in the direction sought with a large enough effect; inconclusive = small, poorly fitted or top-dose-only effect, or another doubt; inactive = no such curve, though single readings can be large; an effect the other way counts as inactive or inconclusive.

SMILES | Shiga toxin inh | Pf growth 48h | Sm TGR block | NS1 inh | Cycloheximide cs | Pf growth 96h
Clc1ccc(OCc2nc(-c3ccncc3)no2)c(Br)c1 | 71.1* | 121.0% | -8.6% | -51.9% | 40.3* | 10.4%
Cn1c(=O)c(=O)n(C)c2cc(N3CCCC3)c(NS(=O)(=O)c3ccc(Cl)cc3)cc21 | -8.5 | -2.8% | 50.1µM* | 10.3% | 14.4 | 28.5%
O=C(CCNS(=O)(=O)c1ccc(Br)cc1)Nc1cccc(F)c1 | -13.0 | 18.7% | -2.8% | -2.1% | -5.1 | 26.8%
CC(Sc1nnc(-c2ccco2)n1-c1ccccc1)C(=O)NCC1CCCO1 (configuration not stated) | . | 0.4% | -24.5% | . | . | -17.2%
CCCn1cc(CN2CCC(n3nccc3NC(=O)c3ccccc3)CC2)c(C)n1 | 6.4 | 2.1% | -14.5% | 2.1% | -0.9 | 13.9%
COc1ccc(N2CC(C(=O)Nc3nnc(SCc4ccccn4)s3)CC2=O)cc1 (configuration not stated) | -2.1 | -23.1% | -9.9% | 4.4% | 19.8* | ?
O=C(Nc1ccc(NC(=O)c2ccccc2F)cn1)c1ccco1 | 35.9 | 74.7% | 11.0% | -54.6% | 18.3* | 16.7%
Cc1cc(NC(=O)CON=C(N)CC(=O)Nc2ccccc2Cl)ccc1Br | . | -8.5% | 0.0% | . | . | ?
CCOC(=O)C(=O)Nc1cc(C)on1 | 79.7* | 170.4% | 3.5% | 5.2% | 72.4* | -2.7%
COc1cc(NC(=S)Nc2ccccn2)c(OC)cc1Cl | -14.6 | 2.8% | -16.4% | . | 1.6 | ?
NC(=O)C(=O)NN=C1C2CC3CC(C2)CC1C3 | 16.4 | 0.0% | 12.0% | 8.2% | 8.0* | 5.2%
COc1ccc(OC)c(N(C)S(=O)(=O)c2ccc3c(c2)NC(=O)CC(=O)N3)c1 | . | . | -6.6% | . | . | .
CC(C)Oc1cccc(C(=O)Nc2ccccc2N2CCOCC2)c1 | 21.5 | -5.9% | -4.6% | -9.0% | 14.3 | -6.2%
O=C(OCc1nnc(-c2ccccc2)o1)C12CC3CC(CC(Br)(C3)C1)C2 | 56.4* | 69.1% | 0.5% | . | 35.5* | 125.3%
CN1CCN(C(=O)Cn2ncc3c4ccccc4n(Cc4ccc(F)cc4)c3c2=O)CC1 | . | . | -2.1% | . | . | .
COC(=O)c1c(-c2cccc3ccccc23)csc1NC(=O)Cc1ccc(OC)c(OC)c1 | -6.4 | . | -0.3% | 3.3% | -2.5 | 2.62µM*
COc1cccc(CNC(=O)c2cc(-c3cccs3)nc3ccccc23)c1 | . | . | -1.1% | . | . | .
CN1CCN(c2ccc([N+](=O)[O-])cc2NC(=O)c2ccccc2Cl)CC1 | 14.9 | 11.7µM* | -3.6% | 2.5% | 6.4 | ?
N#CCCN(CCC#N)C(=S)NC1CC2C=CC1C2 (configuration not stated) | -3.6 | ? | 5.0% | 2.6% | -1.3 | 20.2%
O=S(=O)(c1ccccc1)N(CC(O)Cn1c2ccccc2c2ccccc21)c1ccccc1 (configuration not stated) | -24.2 | ? | 8.2% | 22.2% | 4.6 | 2.33µM*
C=CCCn1c(Cl)c(C#N)sc1=O | -1.8 | . | . | . | -2.0 | .
CCC(=O)c1c(NC(CC)CO)cc(C)oc1=O (configuration not stated) | -21.5 | 8.0% | 0.5% | . | 13.8 | 24.0%
Cc1ccccc1NC(=O)NCCCCc1ccccc1 | 38.6* | ? | 12.8% | -43.2% | 2.7 | -91.4%
Fc1ccc(Nc2nc(-c3cccnc3)cs2)cc1 | 145.6* | 42.4% | -0.4%[57.1 µM] | -10.0% | 48.4* | 38.7%
Cc1csc(NS(=O)(=O)c2cccc([N+](=O)[O-])c2)n1 | -6.2 | -0.9% | 8.0% | 3.2% | 0.4 | ?
SMILES | Shiga toxin inh | Pf growth 48h | Sm TGR block | NS1 inh | Cycloheximide cs | Pf growth 96h
COc1cc(Cl)cc(C(=O)O)c1OCC(=O)O | 31.0 | 9.6% | -0.2% | 0.9% | -1.8 | 14.3%
COc1ccc(Cl)cc1NC(=O)C(C)NC(c1ccccc1)c1ccccc1 (configuration not stated) | -24.7 | 13.1µM* | 4.2% | -7.0% | -1.3 | 2.94µM*
c1ccc(-c2csc(Nc3cccnc3)n2)cc1 | 118.3* | 109.3% | 77.1% | -3.3% | 53.7* | -2.3%
CCOC(=O)C(C)N1N=C(/C=C/c2ccc(OC)cc2)CCC1=O (configuration not stated) | -13.9 | -4.5% | -17.0% | -7.3% | -0.7 | ?
CC(=O)N(CN1C(=O)CCC1=O)c1ccc(Cl)c(Cl)c1 | -11.4 | 8.4% | 13.4% | . | -3.0 | ?
COc1cccc(-n2c(SCC(=O)N3CCOCC3)nc3c([nH]c4ccccc43)c2=O)c1 | . | . | . | 6.7% | . | .
O=C(NC(=O)c1ccccc1)Nc1ccc(-c2cc(C(F)(F)F)nn2-c2ccccc2)cc1 | . | . | 7.1% | . | . | .
Cc1cc(O)c(C(=O)Nc2cccc(Cl)c2)c(=O)n1C | 46.6* | -3.5% | 0.8% | -2.1% | 32.6 | ?
O=C(NNC(=S)Nc1ccccc1C(F)(F)F)c1cccnc1 | 10.6 | 22.3% | 1.6% | 4.2% | 10.5* | -58.2%[5.75 µM]
COc1cccc(-c2noc(C(C)n3nc(C)c([N+](=O)[O-])c3C)n2)c1 (configuration not stated) | 8.8 | 3.7% | -21.0% | -3.4% | 17.9* | -11.0%
COc1ccccc1N1CCN(C2CC(=O)N(c3cccc(Cl)c3)C2=O)CC1 (configuration not stated) | . | 29.7% | 39.8µM* | -30.1% | -3.1 | ?
Cc1cccc(N2C(=O)CC(N3CCN(Cc4ccc(Cl)cc4)CC3)C2=O)c1 (configuration not stated) | -10.6 | 15.3% | 44.7µM* | 0.9% | -3.1 | ?
O=C(Cc1ccc(S(=O)(=O)N2CCOCC2)s1)NCC(=O)Nc1ccccc1Br | . | 6.3% | 56.2µM* | . | . | -1.1%
CCOC(=O)C12CC1/C(=N/O)c1ccccc1O2 (configuration not stated) | . | . | . | -14.2% | . | .
COc1ccc(OC)c(C2CC(=O)N3CN(c4cccc(Cl)c4C)CSC3=C2C#N)c1 (configuration not stated) | -4.3 | . | 10µM* | -34.3% | 1.2 | 2.6%
CCn1c(SCc2nc3ccccc3nc2C)nnc1-c1cccs1 | -2.7 | 10.4µM* | 5.7% | -19.6% | -2.5 | -3.6%
O=C(NN=C1CCCC1)c1cccs1 | 91.5* | 25.9% | 11.6% | 21.4% | 62.9* | 94.8%
